From PubChem BioAssay AID1053197 (The Scripps Research Institute Molecular Screening Center, 2014) come the findings set out here.

Screen size: about 370,000 compounds; about 2,600 (0.7%) were called active. The entries come from a sample that favours actives as a whole. Unmarked numbers belong to inactive results.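 Rule for the calls: active = inhibition above a cutoff: mean of compounds within the control limits plus 3 SD of those (cut at about 17% in these data); inactive = the rest.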

For this assay, the target named is Sialate O-acetylesterase (Homo sapiens) (UniProt Q9HAT2). Nature of the assay: human SIAE inhibitors, primary screen, biochemical, fluorescence polarization, FP-Rh probe, 1536-well HTS (AID 1053197).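 Note: 0% = plate median of compound wells and 100% = probe without SIAE protein.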 Conditions: SIAE FP-Rh probe binding, at 9.66 µM, stronger effect = higher value. (In general: Fluorescence polarisation rises when a labelled molecule tumbles more slowly, as on binding a larger partner.)
Chain of Sialate O-acetylesterase (Homo sapiens) (Q9HAT2 whole entry, looked up): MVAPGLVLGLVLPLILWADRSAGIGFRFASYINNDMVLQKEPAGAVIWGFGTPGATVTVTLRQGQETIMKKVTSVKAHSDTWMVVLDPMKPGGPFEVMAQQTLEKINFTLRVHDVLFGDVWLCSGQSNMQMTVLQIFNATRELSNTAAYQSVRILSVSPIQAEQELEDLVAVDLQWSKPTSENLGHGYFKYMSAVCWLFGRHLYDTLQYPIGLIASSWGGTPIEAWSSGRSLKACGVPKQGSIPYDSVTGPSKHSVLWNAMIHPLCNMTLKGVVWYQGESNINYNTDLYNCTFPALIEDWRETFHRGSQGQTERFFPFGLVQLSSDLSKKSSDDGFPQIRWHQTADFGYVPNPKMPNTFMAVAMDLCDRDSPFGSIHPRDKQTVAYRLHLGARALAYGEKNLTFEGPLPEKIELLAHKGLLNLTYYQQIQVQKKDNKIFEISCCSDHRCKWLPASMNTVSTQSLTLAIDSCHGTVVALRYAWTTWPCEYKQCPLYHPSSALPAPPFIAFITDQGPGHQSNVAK
The term inhibition denotes the change of the read-out against control, counted positive when it falls. As to `CC(=O)N1CCCN(C2=Nc3ccccc3Sc3ccccc32)CC1`, the inhibition is 13.5%.
Consider `Cc1cc(=O)[nH]c(SCC(=O)Nc2ccc(Cl)cc2C)n1`, for which the inhibition was 1.99%.
On to `CCc1ccc(/C=N/NC(=O)c2nnn(-c3nonc3N)c2CN2CCc3ccccc32)cc1`, for which the inhibition was -0.3%.
Take `CC(=O)c1cc(-c2ccc3ccccc3c2)c(=O)n2c1CCC2`: the inhibition was -1.29%.
`COC(=O)C1CN(CC(C)C)CCS(=O)(=O)N1Cc1ccc(F)cc1` (stereo not drawn): the inhibition was -0.32%.
With `O=C(COC(=O)c1c(Cl)cccc1Cl)Nc1cccc(S(=O)(=O)NC2=NCCCCC2)c1`, the inhibition was -8.81%.
Regarding `Nc1[nH]c(/C=C2/CCCCC2n2[nH]c(=O)n(-c3ccccc3)c2=O)c(Cc2ccccc2)[n+]1Cc1ccccc1` (stereo not drawn), the inhibition is 10.8%.
On to `COC(=O)C12C=C3CC(c4ccccc4)=C3C(=O)N1Cc1[nH]c3ccccc3c1C2` (stereo not drawn), for which the inhibition is 5.02%.
As for `CC(NCc1ccco1)C(=O)N1CCCCC1` (stereo not drawn), the inhibition was 5.06%.
As to `CCOc1ccc(NC(=O)C/C(C)=N/NC(=O)Cc2cccs2)cc1`, the inhibition was 21.6% (active).
In the case of `O=C(NC1CCCCN(Cc2cccc(C(F)(F)F)c2)C1=O)c1ccccc1I` (stereo not drawn), the inhibition was 8.59%.
With `COc1ccc(-c2cc(C(=O)NC(C(=O)O)C(C)C)c(C)o2)cc1OC` (stereo not drawn), the inhibition is -1.04%.
Regarding `COc1cccc2c1C(=O)c1c(O)c3c(c(O)c1C2=O)CC(O)(C(C)=NNC(=O)c1ccc(Cl)c(Cl)c1)CC3OC1CC(N)C(O)C(C)O1` (stereo not drawn), the inhibition was 62.7% (active).
`COc1ccc(C2NC(=O)C(=O)/C2=C(\O)c2ccc(Cl)cc2)cc1OC` (stereo not drawn): the inhibition was 0.15%.
As for `Nc1ncnc2c1ncn2[C@@H]1O[C@H](C(=O)N2CCSC2)[C@@H](O)[C@H]1O`, the figure is 1.67%; as for `CS(=O)(=O)N(CC(=O)Nc1ccc(F)cc1F)c1cccc([N+](=O)[O-])c1`, 5.36%.
As for `CCN(CC)C(=O)CC[C@H]1CC[C@]2(CCCN(Cc3ccc(Cl)cc3)C2)O1`, the figure is -1%; as for `c1ccc2[nH]c(-c3nc4ccccc4[nH]3)nc2c1`, 47.9% (active); as for `COC(=O)[C@]12C[C@H](CC(=O)NCC34CC5CC(CC(C5)C3)C4)C(=O)N(Cc3ccc(Cl)cc3Cl)C1=C[C@H](COCc1ccccc1)O[C@@H]2C`, -3.29%.
For `COC(=O)C1CN(Cc2ccc(F)cc2)CCS(=O)(=O)N1Cc1ccc(Cl)cc1` (stereo not drawn), the inhibition was -1.35%.
Regarding `CCCNC(=O)Nc1ccc2c(c1)C(=O)N(C)[C@H]1CC[C@H](CC(=O)NCC3CCCCC3)O[C@@H]1CO2`, the inhibition is -0.34%.
As to `Cc1ccc(C2=CCN(C)C(=O)N2c2ccc(Cl)cc2)cc1`, the inhibition was -0.37%.
In the case of `C/C(=N\NC(=O)c1cccnc1)c1ccc(-n2ccnc2)cc1`, the inhibition is 2.74%.
To `CN(C)S(=O)(=O)c1ccc(NC(=O)COC(=O)c2n[nH]c3ccccc23)cc1` belongs -22.8%.
In the case of `CCOC(=O)N1CCN(C(=O)CSc2ccc(Cl)cc2)CC1`, the inhibition was 19% (active).
On to `COC(=O)C1CN(CCc2ccccc2)CCS(=O)(=O)N1Cc1cccc(Cl)c1` (stereo not drawn), for which the inhibition was -0.76%.
For `CCOc1ccc(Nc2nc(Cc3nnc(SCC(=O)NC4CCCC4)n3C)cs2)cc1`, the inhibition is 19.1% (active).
As for `O=C(N/N=C/c1ccc(O)c2ccccc12)c1cccnc1`, the figure is 18.7% (active).
As to `CCC(Oc1ccccc1)C(=O)OCC(=O)Nc1c(C)nn(-c2ccccc2)c1C` (stereo not drawn), the inhibition is 5.85%.
In the case of `COc1cc(/C=C(\C#N)C(=O)Nc2ccc3ccccc3c2)c([N+](=O)[O-])cc1OC`, the inhibition was -1.47%.
Regarding `COc1ccc(Cn2cc(CN3[C@@H](CC(C)C)COc4cc(Br)ccc4S3(=O)=O)nn2)cc1`, the inhibition is 0.93%.
For the molecule `CC(=O)OCCN1CCCC12CCC(c1ccccc1)CC2` (stereo not drawn), the inhibition was -7.94%.
As for `Cc1ccnc(NS(=O)(=O)c2ccc(NC(=O)c3ccc(S(=O)(=O)N(C)C)cc3)cc2)n1`, the inhibition is -1.59%.
Consider `COC(=O)[C@@]12CCCCC3=C1N(CCC3)C(=O)[C@H]2CC(=O)NCc1cccc2ccccc12`, for which the inhibition is 3.42%.
As for `Cc1ccc2c(c1)C1CN(C)CCC1N2C(=S)Nc1ccc(Cl)cc1Cl` (stereo not drawn), the inhibition was -1.14%.
As to `CCOc1cc(N2CCOCC2)c(OCC)cc1NC(=O)COc1cccc2cccnc12`, the inhibition is 25.5% (active).
With `O=c1[nH]n(-c2ccc([N+](=O)[O-])cc2)c(=O)c2ccccc12`, the inhibition is 31.2% (active).
On to `CNC(=S)N/N=C/c1ccc(OCc2ccccc2)c(Br)c1`, for which the inhibition was -1.33%.
`Cc1ccc(Nc2nc(-c3ccc(O)cc3O)cs2)nc1`: the inhibition was 20.7% (active).
For `O=C(O)Cc1sc(-c2ccccc2)nc1-c1cccs1`, the inhibition is 23.1% (active).
Take `CCCCC(=O)NC(c1ccc(OC)c(OC)c1)c1ccc2cccnc2c1O` (stereo not drawn): the inhibition was 15.1%.
Regarding `CCOc1ccc2nc(NC(=O)CSc3nc4c(c(=O)n(C)c(=O)n4C)n3CC)sc2c1`, the inhibition is -3.15%.
Consider `Cc1ccc(/C=N/NC(=O)c2cc3ccccc3cc2O)o1`, for which the inhibition is 21.5% (active).
As to `O=C(Nc1nc2ccc(Cl)cc2s1)c1cc(-c2ccc(Cl)cc2)nc2ccccc12`, the inhibition is -3.74%.
Take `COc1cc(/C=C/C(=O)n2cnc3ccccc32)cc(OC)c1OC`: the inhibition was -3.74%.
`CCn1c(CSc2ncccn2)nnc1SCC(=O)N1c2ccccc2CC1C` (stereo not drawn): the inhibition was 6.44%.
To `C[C@@H](NC(=O)c1ccccc1OCC(=O)Nc1ccc(I)cc1)C(=O)N(C)Cc1ccccc1` belongs -10.2%; to `Cc1ccc(OCC(=O)Nc2ccc(-c3nnc(-c4ccco4)o3)cc2)cc1`, 32.9% (active); to `O=S1(=O)c2ccc(Br)cc2OC[C@H](Cc2ccccc2)N1Cc1cn(Cc2ccccc2)nn1`, 3.61%.
As for `C#CCNC(=O)C[C@H]1C[C@@]2(C(=O)OC)C(=C[C@H](C(C)C)O[C@@H]2C2CC2)N(Cc2ccco2)C1=O`, the inhibition was 4.68%.
Turning to `COc1ccc(CCNc2ncnc3nc[nH]c23)cc1OC`, the inhibition was 32.2% (active).
As to `O=C(NC(=S)Nc1cccc(-c2ccc(CO)o2)c1)c1cccs1`, the inhibition is -33.9%.
As for `COc1ccc(C(=O)O)cc1S(=O)(=O)NC1CCN(Cc2ccccc2)CC1`, the figure is 0.4%.
Turning to `O=C(CSc1nc2ccccc2n1Cc1ccccc1Cl)N/N=C\c1c[nH]c2ccccc12`, the inhibition was -8.22%.
Take `CCC(C)c1ccc(O)c(/C=N/O)c1` (stereo not drawn): the inhibition was 23.1% (active).
Regarding `COc1ccc(C2C(C(C)=O)=C(O)C(=O)N2CCc2c[nH]c3ccccc23)cc1` (stereo not drawn), the inhibition is 18.4% (active).
With `COC(=O)C1CN(CC(C)C)CCS(=O)(=O)N1Cc1ccc(C)cc1` (stereo not drawn), the inhibition is 5.08%.
Regarding `Cc1cccc(C2C3=C(CCCC3=O)N=C3c4ccccc4C(=O)C32)c1` (stereo not drawn), the inhibition is 6.75%.
As to `CCSc1nc(O)c(C(c2cccc(OC)c2)c2c(O)nc(SCC)[nH]c2=O)c(=O)[nH]1`, the inhibition is -2.73%.
To `CC(NCc1cccs1)C(=O)Nc1cc(Cl)cc(Cl)c1` (stereo not drawn) belongs 8.74%; to `CC(c1c[nH]c2ccccc12)c1c(-c2ccccc2)n(C)c2ccccc12` (stereo not drawn), 10.3%.
Consider `C=CCN1[C@@H](Cc2ccccc2)COc2cccc(N3CCSCC3)c2S1(=O)=O`, for which the inhibition was -1.03%.
Turning to `C[C@@H]1CN([C@@H](C)CO)C(=O)c2cccc(NC(=O)Nc3cccc4ccccc34)c2O[C@H]1CN(C)S(=O)(=O)c1ccccc1F`, the inhibition is -1.21%.
For `Cc1cccc(N2C(=O)SC(N(CC(=O)O)c3cccc(C)c3)C2=O)c1` (stereo not drawn), the inhibition is 1.65%.
In the case of `CN1[C@H](Cc2ccccc2)COc2cccc(N3CCSCC3)c2S1(=O)=O`, the inhibition was -5.79%.
As for `COc1cccc(CNC(=O)CNS(=O)(=O)c2ccc3nc(C)sc3c2)c1OC`, the figure is 2.11%; as for `CCOC(=O)C1=C(C)NC2=C(C(=O)CC(C)(C)C2)C1c1ccc2c(c1)OCO2` (stereo not drawn), -1.17%; as for `CCOc1cc(C(=O)O)ccc1OCCOc1ccccc1`, -4.46%.
As to `Cc1ccc(C)c(NC(=O)CCS(=O)(=O)c2ccccc2)c1`, the inhibition was -0.04%.
As for `CCCCn1c(=S)[nH]c2cc(S(=O)(=O)N3CCCCC3)ccc21`, the inhibition was 8.16%.
In the case of `O=S(=O)(c1ccccc1)N1CCC(c2nc3ccccc3o2)CC1`, the inhibition was 6.75%.
With `Cc1ccc(C(=O)CCC(=O)N(C)CC(=O)Nc2c(Cl)cccc2Cl)cc1`, the inhibition is 4.52%.
For the molecule `COCCNC(=O)Nc1ccc2nc(-c3ccco3)c(-c3ccco3)nc2c1`, the inhibition is 37.3% (active).
For the molecule `Cc1ccc2c(c1)C1CN(C)CCC1N2C(=S)Nc1ccc(OC(F)F)cc1` (stereo not drawn), the inhibition was 19% (active).
As for `Cc1ccccc1OCC(=O)NCC(=O)OCC(=O)c1ccc2ccccc2c1`, the inhibition is -1.57%.
In the case of `C=CCN1C(=O)[C@H](CC(=O)N2CCN(C(=O)OCC)CC2)[C@@]2(C(=O)OCC)CCCC=C12`, the inhibition is 10.1%.
To `COC(=O)C(C)Sc1ccc2nnc(-c3cccc(F)c3)n2n1` (stereo not drawn) belongs 24.6% (active); to `CCCCCN1CCCCC(NC(=O)C(C)CCC)C1=O` (stereo not drawn), -1.97%.
For the molecule `COc1ccc(NC(=O)/C(N=Nc2cccc(S(=O)(=O)Nc3ccc(SC(F)F)cc3)c2)=C(\C)O)cc1`, the inhibition is 17.2% (active).
`CC(=O)Nc1cnc(-c2ccc(O)cc2C)cn1`: the inhibition was 1.05%.
Consider `COc1ccc(C2Nc3ccccc3C(=O)N2Cc2cccs2)cc1COc1c(C)cccc1C` (stereo not drawn), for which the inhibition was -4.49%.
As for `COc1ccc(/C=N/Nc2ncnc3sc4c(c23)CCCC4)cc1O`, the figure is -1.15%.
For the molecule `c1ccc(CNCc2ccc(CNCc3ccccc3)cc2)cc1`, the inhibition is -0.12%.
On to `COc1ccccc1CCC(=O)NNC(=O)c1ccncc1`, for which the inhibition is -7.13%.
For the molecule `COc1ccccc1/C=C/C=N/NC(=O)CN1CCN(Cc2ccccc2)CC1`, the inhibition was 17.3% (active).
As for `COC(CNC(=O)[C@H](Cc1ccccc1)NC1(C(=O)NC2CCCCC2)CCCCC1)OC`, the figure is 8.17%; as for `C=CCn1c(SCC(N)=O)nnc1-c1ccccc1OC`, -7.56%; as for `CC1CC(C)CN(C/C=C/c2ccccc2[N+](=O)[O-])C1` (stereo not drawn), 2.91%.
